sEH inh: soluble epoxide hydrolase (human) inhibition; AID 707; recombinant human sEH enzymatic activity assay; inhibition, % at 2 µM; actives 0.34% (n = 91,000); P34913; in the data active = inhibition above about 80%
sEH activator: activators of human soluble epoxide hydrolase; P34913; purified human sEH enzymatic activity, activator screen; activation, % at 2 µM; actives 0.04% (n = 91,000); in the data active = activation above about 37%
CYP2C19 inh: inhibitors of human CYP2C19; inhibition, % at 5 µM; actives 21% (n = 96,000); CYP2C19 Supersomes, luciferin-H EGE luminescence, 30 min; AID 778; P33261;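 active = CYP2C19 inhibition above a set limit at 5 µM in the primary screen, cut at about 50% in these data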;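 also: plate controls were negative control wells for no effect and 2.5 mM tranylcypromine positive control for full effect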
CYP2C9 inh: blocks human cytochrome P450 2C9 | P11712 | CYP2C9 Supersomes, luciferin-H conversion, luminescence | inhibition, % at 5 µM | actives 20% (n = 96,000) | AID 777;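 active = blocking of liver enzyme CYP2C9 beyond about 50% at 5 µM, limit read from the data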
Target sequence (P11712 whole entry, looked up): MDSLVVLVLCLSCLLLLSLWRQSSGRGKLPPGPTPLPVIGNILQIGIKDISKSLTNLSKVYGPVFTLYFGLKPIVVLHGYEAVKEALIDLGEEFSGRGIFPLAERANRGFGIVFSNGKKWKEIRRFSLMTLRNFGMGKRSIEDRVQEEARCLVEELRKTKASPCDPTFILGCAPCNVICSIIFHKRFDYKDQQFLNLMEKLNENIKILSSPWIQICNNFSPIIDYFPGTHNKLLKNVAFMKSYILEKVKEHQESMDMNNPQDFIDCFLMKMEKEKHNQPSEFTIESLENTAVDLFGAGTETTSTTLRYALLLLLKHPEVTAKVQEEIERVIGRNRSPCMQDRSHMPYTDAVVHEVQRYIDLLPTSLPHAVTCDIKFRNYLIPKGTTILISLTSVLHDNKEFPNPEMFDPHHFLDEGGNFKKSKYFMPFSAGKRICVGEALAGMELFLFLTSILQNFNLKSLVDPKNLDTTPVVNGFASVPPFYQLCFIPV
CYP2C19 activ: increases human CYP2C19 enzyme activity. recombinant CYP2C19, luciferin-H EGE luminescence; active compounds read high; 0 = fully inhibited enzyme, 1 = untreated enzyme. activation factor at 5 µM. 96,000 tested, under 10 active;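 active = activation factor of at least 2 at 5 µM in the primary screen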;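 also: 0 = wells with 2.5 mM tranylcypromine and 1 = vehicle-only wells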
CYP2C9 act: activators of human CYP2C9. P11712. recombinant CYP2C9, luciferin-H conversion, luminescence; active compounds read high; factor 1 = untreated enzyme, 0 = blocked. activation factor at 5 µM. actives 1.4% (n = 96,000). AID 1024;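 active = activation factor of 2 or more for CYP2C9 at a 5 µM dose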;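 also: 0 = sulfaphenazole-blocked wells and 1 = vehicle-only wells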
Numbers without * were called inactive; nt = no result shown. Shown are actives, neighbours in structure and some others; about 27% of the full set was active somewhere.

SMILES	sEH inh	sEH activator	CYP2C19 inh	CYP2C9 inh	CYP2C19 activ	CYP2C9 act
COc1ccc(Cl)cc1Nc1nc(C)cc(C)c1C(N)=O	-5.7	9.5	nt	nt	nt	nt
CCCCNC(=O)Nc1ccccn1	-1.8	0.8	15.5	30.1	0.8	0.7
CS(=O)(=O)N1CCN(C(=O)c2cc(-c3ccncc3)nc3ccc(Cl)cc23)CC1	3.4	-2.2	36.4	67.5*	0.6	0.3
Cc1ccc(-c2nc(N/N=C/c3ccccc3[N+](=O)[O-])c3ccccc3n2)cc1	-6.7	7.2	-10.1	0.9	1.1	1
CCOC(=O)c1cccc(S(=O)(=O)N(CCO)Cc2cc3cc(OC)c(OC)cc3[nH]c2=O)c1	-3.8	5.2	2.8	1.9	1	1
Cc1ccc(-n2ccc(=O)c(-c3ccnc(SCc4cccc(Cl)c4)n3)n2)cc1	-3.0	3.5	20.4	55.7*	0.8	0.4
COc1ccc2cc3cc(C(=O)Nc4ccccc4N4CCN(C)CC4)oc3nc2c1	-12.9	12.5	61.2*	25.6	0.4	0.7
CCCCC(NC(=O)c1ccccc1)C(=O)OCC(=O)N1c2ccccc2Sc2ccccc21 (stereo unspecified)	-10.3	9.0	44.3	93.7*	0.6	0.1
COc1ccc(NC(C#N)c2ccc(OC)cc2)cc1 (stereo unspecified)	-4.8	6.9	12.9	11.7	0.9	0.9
CCn1c(Cc2ccc(OC)cc2)nnc1SCC(=O)Nc1nc2ccccc2s1	-7.6	11.5	18.1	20.5	0.8	0.8
Oc1ccc(Br)cc1CN1CCCCCCC1	-19.1	20.8	57.4*	-8.9	0.4	1.1
CCCn1c2ccccc2c2nnc(SCC(=O)Nc3nnc(CC(=O)OCC)s3)nc21	4.4	-4.3	94.6*	98.4*	0.1	0
CC(=O)C1=C(O)C(=O)N(c2cc(C(C)(C)C)on2)C1c1ccc(Br)cc1 (stereo unspecified)	nt	nt	4.1	41.2	1	0.6
O=C(NCc1ccccn1)c1ccc(/C=N/O)nc1	1.6	-1.4	1.2	-3.7	1	1
CNC(=O)/C(C#N)=C/c1ccc(-c2ccc(OC)cc2[N+](=O)[O-])o1	9.6	-7.9	7.2	8.8	0.9	0.9
Cc1cccc(C)c1NC(=O)Cn1c(CN2CCCCC2)nc2ccccc2c1=O	-1.2	6.4	nt	nt	nt	nt
O=C(Nc1ccc(NC(=O)C2CC2)nc1)c1ccncc1	11.1	-10.0	13.3	55.6*	0.9	0.4
Cc1cccc(N2CCN(C(=O)CCc3nc4ccccc4[nH]3)CC2C)c1 (stereo unspecified)	-3.8	2.2	75.2*	56.4*	0.2	0.4
Cc1ccc(CN2C(=O)CCC2C(=O)NCCN(CC(C)C)CC(C)C)cc1 (stereo unspecified)	nt	nt	7.9	27.4	0.9	0.7
CCOC(=O)c1c(-c2cccc([N+](=O)[O-])c2)csc1NC(=O)C1CC1	16.9	-14.7	26.6	75.9*	0.7	0.2
CCOc1ccc(OCc2ccc(C(=O)OCc3ccccn3)o2)cc1	nt	nt	50.3*	55.3*	0.5	0.4
CCOc1ccc(-c2nnc(SCC(=O)N(CC)CC)n2N)cc1	nt	nt	3.7	-109.5	1	2.1*
COc1ccc2nc(-c3ccco3)c(-c3ccco3)nc2c1	-9.3	9.5	34.7	56.0*	0.7	0.4
Cc1cc(NC(=O)CS(=O)(=O)c2cn(Cc3ccc(F)cc3)c3ccccc23)no1	-1.0	0.2	18.1	47.6	0.8	0.5
C=CCOC(=O)C1=C(C)NC(SC)=C(C#N)C1c1ccc(OCC)cc1 (stereo unspecified)	nt	nt	86.0*	93.4*	0.1	0.1
SMILES	sEH inh	sEH activator	CYP2C19 inh	CYP2C9 inh	CYP2C19 activ	CYP2C9 act
C=CCOC(=O)C1=C(C)NC(SCC(=O)Nc2nccs2)=C(C#N)C1c1cccs1 (stereo unspecified)	-9.8	9.4	17.0	16.2	0.8	0.8
CCOC(=O)c1c(NC(=O)CSc2nnc(-c3ccc(C)cc3)o2)sc(C(C)=O)c1C	3.8	-5.5	20.8	48.0	0.8	0.5
CCCN(Cc1cc2cc(C)ccc2[nH]c1=O)S(C)(=O)=O	-0.4	-0.2	87.8*	72.6*	0.1	0.3
CCCN(CCC)CCCNC(=O)CC1Nc2ccccc2NC1=O (stereo unspecified)	-4.2	4.5	1.3	-41.1	1	1.4
COC(=O)Cc1ccc2c3ccccc3n(C)c2c1	-1.6	4.4	71.4*	4.1	0.3	1
Cc1ccnc(NC(=O)C23CC4CC(CC(C4)C2)C3)c1	-2.9	2.7	94.0*	17.2	0.1	0.8
COC(=O)c1ccc(NC(=O)CSc2nnc(-c3ccncc3)n2N)cc1	3.5	-2.4	3.8	9.4	1	0.9
CCCOc1ccc([N+](=O)[O-])cc1C1NC(=S)NC(c2ccccc2)=C1C(=O)OCC (stereo unspecified)	3.7	-5.3	20.4	66.9*	0.8	0.3
CS(=O)(=O)N(Cc1ccccc1)c1ccc(C(=O)NC2CCCCC2O)cc1 (stereo unspecified)	-4.4	4.0	51.9*	11.5	0.5	0.9
CCc1nc(SCC(=O)NCCc2ccccc2)n[nH]1	-3.7	3.0	56.1*	-0.6	0.4	1
COc1cc(C(=O)N(Cc2ccc(F)cc2)C2CCS(=O)(=O)C2)cc(OC)c1OC (stereo unspecified)	-5.9	7.2	-4.9	7.9	1	0.9
O=C(NCCCc1ccccc1)c1cccs1	29.1	-27.4	49.2	46.8	0.5	0.5
O=C(O)C1C2C=CC(C3CC23)C1C(=O)NCCc1ccccc1 (stereo unspecified)	1.8	3.4	41.5	10.5	0.6	0.9
Fc1ccc(-c2cnc(-c3cccs3)o2)cc1	4.4	-1.6	7.4	6.4	0.9	0.9
COc1ccc(-c2cc(C(=O)N3CCN(c4ccccn4)CC3)c3ccccc3n2)cc1	5.1	-6.7	58.6*	76.9*	0.4	0.2
C=CCSc1nc(N(CC)CC)c2sccc2n1	4.8	-4.2	39.6	-2.9	0.6	1
O=C(COC(=O)c1ccc(S(=O)(=O)NCc2ccco2)cc1)Nc1ccc(OC(F)F)cc1	75.6	-75.2	29.4	60.9*	0.7	0.4
CCOc1cc(C(=O)NCc2ccncc2)cc(OCC)c1OCC	4.8	-4.9	83.8*	92.5*	0.2	0.1
C=CCSc1nnc2c(n1)OC=Nc1ccccc1-2	11.6	-12.3	49.2	20.0	0.5	0.8
COc1cccc(CN(C)C(=O)c2ccc3nccnc3c2)c1	8.4	-9.4	78.2*	11.6	0.2	0.9
O=C(NC1(C(F)(F)F)NC(=O)N(Cc2ccccc2)C1=O)c1cccs1 (stereo unspecified)	-1.3	2.5	nt	nt	nt	nt
COc1ccc(NCc2nnc(SCC(=O)N3CCCc4ccccc43)n2C)cc1	nt	nt	18.3	-8.7	0.8	1.1
CCCCn1c(NC(=O)c2ccccc2)c(C#N)c2nc3ccccc3nc21	nt	nt	-1.4	81.3*	1	0.2
Cn1c(CSc2nc3ccccc3s2)nnc1SCC(=O)NCCCN1CCOCC1	13.7	-10.8	nt	nt	nt	nt
COC(=O)c1ccccc1NC(=O)CSc1nc2ccccc2c(=O)[nH]1	6.2	-3.8	27.9	59.4*	0.7	0.4
O=C1c2oc3ccccc3c(=O)c2C(c2cccnc2)N1CCCN1CCOCC1 (stereo unspecified)	-20.7	21.5	-4.6	-3.7	1	1

Screens deposited in PubChem by several laboratories.
